# Results published in ChEMBL document CHEMBL3988442, “University of Dundee, Small-Polar-MMV Screening Library” (2021).
# About 13,000 (27%) of roughly 48,000 compounds showed an effect of 50% or more. The list shows a part of the results.
# System: Wolbachia pipientis
# Test: Anti-Wolbachia Cell-Based Screen
# Format: functional
# Parameters: scale not given: in the data most compounds retested in dose-response had high values
# Details: 5 µM
row,SMILES,Percent Effect [%]
1,Cc1cc2cc(C(=O)N3CCN(CCO)[C@@H]4CS(=O)(=O)C[C@@H]43)ccc2o1,-0.6581
2,Cc1ccc(CN2CCc3ncnc(-c4ccncc4)c3CC2)o1.O=C(O)C(F)(F)F.O=C(O)C(F)(F)F,96.83
3,CCc1ccsc1C(=O)N1CCCN(Cc2cscn2)CC1,140.3
4,O=C(N1CCC(O)(C(F)(F)F)C1)C1(c2ccc(Cl)cc2)CC1 (stereo not given),16.08
5,CCC(C)NS(=O)(=O)Cc1cccc(NC(=O)C(C)C)c1 (stereo not given),-6.422
6,CC(=O)Nc1nc(C(=O)NC(C)c2ccncc2)cs1 (stereo not given),-2.068
7,OCCn1cc(CN2CCN(CCOc3ccccc3F)CC2)cn1,2.742
8,Cc1csc(CN2CCC3(CC2)COC(COCC2CC2)C3)n1.O=C(O)C(F)(F)F (stereo not given),87.23
9,Cc1nnc(CN2CCCC2c2ccsc2)o1 (stereo not given),42.12
10,CCOc1ccc(CNCCCn2ccnc2)cc1Br,7.125
11,O=C(O)C(F)(F)F.O=C(O)C(F)(F)F.O=C(O)c1cc2c(nc1N1CCOCC1)CCN(C1CCOC1)CC2 (stereo not given),-7.215
12,Cc1noc(-c2cccnc2N2CCOC(C)(c3cnn(C)c3)C2)n1 (stereo not given),-3.53
13,COc1cc(C(=O)NCC2(N(C)C)CCN(C)CC2)c2ccccc2n1,126.6
14,Cc1nc[nH]c1CN1CCCC(CNC(=O)c2ccncn2)C1 (stereo not given),-3.697
15,CC(C(=O)NCc1cccs1)N1CCN(Cc2nccn2C)CC1 (stereo not given),4.204
16,Cc1nn(C)cc1-c1ccnc(NCCN)n1,0.4357
17,Nc1cc(C(=O)NCC2CCN(CCc3ccccc3)C2)ccn1 (stereo not given),-3.918
18,CCOC(=O)CC(NC(=O)c1cn(Cc2ccccc2F)nn1)C(C)C (stereo not given),0.973
19,Cn1nc(Br)nc1Sc1ccccc1NC(=O)C1CC1,107.9
20,O=C(CC1CC1)N1CCC2(CC1)CC(Oc1ccccc1)CO2 (stereo not given),-7.215
21,Cc1cc(CN2CCN(c3ccc4nncn4n3)C(C)C2)no1 (stereo not given),0.8559
22,COc1c(C2CCCN2C(=O)c2cnccn2)c(C)nn1C (stereo not given),114.6

row,SMILES,Percent Effect [%]
1,Cc1nc2ccccc2nc1CN1CCCCC1Cn1cncn1 (stereo not given),-2.917
2,Cn1ccc(C(=O)NC2CCC23CCN(C(=O)c2ccccn2)CC3)c1 (stereo not given),-6.667
3,O=C(C[C@@H]1COC[C@H]2CN(Cc3ccsc3)C[C@@H]12)N1CCCC1,-43.11
4,CNc1cncc(C2CCN(C(=O)c3coc(C)n3)CC2)n1,81.53
5,Cc1nc(C)c2c(n1)CCN(C(=O)CN(C)C)CC2,-4.048
6,Cc1ccc(C)c(OCCN2CCC(N3CCNC3=O)CC2)c1,-4.141
7,CC(=O)NCC(=O)N1Cc2ccnn2CC(COCCN(C)C)C1 (stereo not given),-1.622
8,Clc1cnccc1N1CCCOCC1,1.077
9,O=C(CO)N1CCC(F)(F)C2(CCN(c3ccccc3)C2)C1.O=C(O)C(F)(F)F (stereo not given),5.936
10,CN(Cc1nnc2n1CCC2)S(=O)(=O)c1cc(Br)ccc1Br,5.695
11,CCCc1n[nH]c(C2CN(C(=O)Cc3ccc(C)nc3)CCO2)n1 (stereo not given),-3.481
12,Cc1nc(C2CCCN(C(=O)COCc3ccccc3Cl)C2)no1 (stereo not given),-13.21
13,CN[C@@H](C)C(=O)N(Cc1cccc(C)c1)Cc1ccccc1OC,4.64
14,Cc1nc2oc(C(=O)N3CCCC3)c(N)c2c2c1CCCC2,89.55
15,CNc1cc(C2CCCN2C(=O)c2ccc(=O)[nH]n2)ccn1.O=CO (stereo not given),167.7
16,Cc1ccc(CN2CCNC(=O)C2CC(=O)N2CCSCC2)o1 (stereo not given),-50.4
17,CC(C)C1SCC(=O)Nc2c1cnn2-c1ccc(Cl)cc1F (stereo not given),70.31
18,O=C(NCCc1cc2nc(-c3ccncc3)ccn2n1)C1CC1,124.8
19,Cc1nnc2n1CCN(Cc1csc(CC(=O)N(C)C)n1)C2,-5.269
20,Cc1nc(C)n(CCCn2ccnc2-c2cc3n(n2)CCCNC3)n1,0.4256
21,Cc1ccc(NCc2cncc3c2CCN(C(=O)C2CC=CC2)C3)nn1.Cl,36.84
22,CN(C)C(Cn1ccnc1-c1ccccc1C(=O)O)c1ccccc1Cl (stereo not given),-23.61

row,SMILES,Percent Effect [%]
1,CCC(CO)N(Cc1ccccc1C)Cc1ccccc1C(=O)O (stereo not given),-4.887
2,Cn1c(NCC(=O)N2CCCC2)c(C#N)c(=O)n(C)c1=O,6.318
3,NC(=O)N1CCCC(C(=O)NCCOc2ccc(F)cc2F)C1 (stereo not given),-7.563
4,COCCN(C(=O)c1cc(-c2ccc(C)s2)[nH]n1)C1CC1,0.109
5,O=C(COC1CCCCC1)Nc1ccn(CCc2ccncc2)n1,-1.367
6,Cc1oc(-c2ccoc2)nc1CN1CCCCC1CCn1cccn1 (stereo not given),3.711
7,COCCc1noc(CN(C)C(=O)c2cccc(N3CCCC3=O)c2)n1,-10.13
8,Cc1noc(C)c1CN1CCC2(CC1)C(c1cnn(C)c1)CC(=O)N2C.O=C(O)C(F)(F)F (stereo not given),113.4
9,COCc1nn(Cc2ccc(Cl)s2)c(=O)o1,85.2
10,COCCc1noc(Cn2c(=O)[nH]c3ccccc32)n1,95.59
11,COc1ccccc1N1CCC(CNCc2cccc(OC)c2OC)C1 (stereo not given),0.729
12,COCCN1CCn2cc(CN(C)Cc3ccco3)nc2C1,6.66
13,Cn1c2c(c(=O)n1C)CN(C(=O)c1ccsc1)CCC2,-11.42
14,O=C(CC1CCC2(CC1)CCN(Cc1ccncc1)CC2)N1CCCC1.O=C(O)C(F)(F)F,108.9
15,Cc1ccccc1CN(C)C(=O)CN1CCCCC1Cn1cncn1 (stereo not given),13
16,CCc1[nH]c2c(CNc3cncc(C(=O)N(C)C)n3)cc(C)cc2c1C,-3.475
17,COCCNc1ccccc1CNC(=O)NCc1ccc(C)s1,-4.597
18,O=C(Cc1cccnc1)N1CCC2(CCN(CC3CCCCC3)C2)CC1.O=C(O)C(F)(F)F.O=C(O)C(F)(F)F,8.236
19,CCCc1nnc(NCc2ccc(OC)c(C#N)c2)o1,-5.74
20,O=S(=O)(CCN1CCOC(Cn2cccn2)C1)C(F)(F)F (stereo not given),8.008
21,O=C(Nc1ccc(F)cc1)N(CCC(F)(F)F)C[C@H](O)CO,-0.3648
22,CCc1nnc(CN2CCN(C(=O)c3ccccn3)CC2)o1,-6.012

row,SMILES,Percent Effect [%]
1,CC(C)c1cc(C(=O)NCc2nc(-c3ccc(F)cc3)n[nH]2)n[nH]1,8.194
2,CN(Cc1ccc2c(c1)OCO2)C(=O)c1ccc(C2CCCO2)s1 (stereo not given),-6.874
3,c1cncc(COCC2CNCc3nccn3C2)c1 (stereo not given),6.541
4,O=C(Cc1ccc2c(c1)OCC2)Nc1nc[nH]n1,104.4
5,COc1ccccc1-c1cc(NC(=O)CCC2CCCO2)[nH]n1 (stereo not given),4.714
6,O=C(c1ccsc1)N1CCC2(CC1)CCN(S(=O)(=O)C1CC1)CC2,99.84
7,COCCN1CCC(c2nc3ccc(NC4CCC4)cn3n2)CC1.O=C(O)C(F)(F)F,99.27
8,Cc1cnc(N2CCOC3(CCCN(C(=O)C(C)C)C3)C2)nc1 (stereo not given),-6.845
9,COCCN(C)C(=O)c1nc2c(s1)CCCN2S(C)(=O)=O,-10.12
10,CCn1/c(=N/C(=O)CSCC(=O)Nc2nccs2)sc2ccccc21,6.405
11,CSc1ccccc1C(=O)N1CCN(C)C2(CCC(=O)N(C)CC2)C1 (stereo not given),119
12,CC(C)(C)c1ncc(CNCC2CN(C3CC3)CCO2)s1 (stereo not given),77.82
13,CCc1nc(CN(C)C(=O)CSC)no1,99.89
14,CCN1C[C@@H]2CN(C(=O)NCc3ccccc3)CCC[C@]2(C(=O)O)C1.O=C(O)C(F)(F)F,-6.91
15,O=C(NCC1CC1)[C@@H]1CCO[C@@H]2CCN(CCc3ccccc3)C[C@H]21.O=C(O)C(F)(F)F,103.2
16,CCS(=O)(=O)N1CCc2cc(C(=O)NC)c(N(C)C)nc2CC1,15.07
17,c1cc(-c2noc([C@@H]3CCCN3C3CCC3)n2)cc(N2CCCC2)n1,-5.247
18,Cc1ccsc1S(=O)(=O)N1CCc2c(c(C(=O)O)nn2CC2CC2)C1,-2.186
19,CC(C)c1ccc(O)c(C(=O)N2CCN(Cc3cscn3)CC2)c1,-2.44
20,Cc1noc(CNC(=O)NCCOc2ccc(Cl)cc2)n1,-1.273
21,CC(C(=O)O)N1CCc2onc(-c3ccc4c(c3)OCO4)c2C1 (stereo not given),-4.68
22,CCc1c(C)nc2cc(C3CCN(Cc4cccnc4)C3)nn2c1O (stereo not given),85.92

row,SMILES,Percent Effect [%]
1,CCn1nc(C)cc1C(=O)OCCNC(=O)c1ccccc1,-11.83
2,Cc1nn(CCO)cc1CN1CCCN(C2CCCC2)CC1,15.64
3,CC(C)CCC(=O)NC(C#N)CC(C)C (stereo not given),5.343
4,CCOc1ccc(S(=O)(=O)NCCc2ccc(N(C)C)cc2)cc1F,9.493
5,CC(NC(=O)c1cccs1)C(=O)NCc1cccnc1N1CCCCC1 (stereo not given),-0.6319
6,O=C(NCCCNc1ccccc1)c1scnc1Cl,2.651
7,CCOC1CC2(CCN(Cc3nccn3C)CC2)C1.O=C(O)C(F)(F)F,2.92
8,CO[C@H]1CN(C(=O)c2cc3ccccc3[nH]2)CC[C@H]1N,117
9,COCCN1CCN(CC(=O)N(C)Cc2cccc(F)c2)CC1C (stereo not given),-2.425
10,Cc1nn(C)c(C)c1OCC(=O)NCc1cccc(CO)c1,-2.193
11,CC(C)c1nc(O)c2nnn(C[C@H]3CCCN(Cc4cccs4)C3)c2n1,127.4
12,CC(C)=CCN1CC2(CCN(Cc3ncc[nH]3)CC2)CC1=O,-7.691
13,CCCN(C(=O)c1ccncc1)c1nc2c(s1)CCc1c-2cnn1C,62.27
14,O=C(c1ccc2[nH]nnc2c1)N1CC[C@H](O)[C@]2(CCCO2)C1,85.31
15,Fc1cccc(-c2nc(CN3CCOC(Cn4cncn4)C3)co2)c1 (stereo not given),-2.254
16,CC(NC(=O)NCc1cccs1)c1ccc2c(c1)CCC(=O)N2 (stereo not given),122.7
17,O=C(CCCn1cncn1)NC1(c2cccc(Br)c2)CC1,-89.93
18,COCCNS(=O)(=O)c1cccc2c1CN(C(=O)c1cc(C)on1)CC2,-0.4963
19,O=C(c1ccnnc1)N1CCC2(CCN(c3ccsc3)C2=O)C1 (stereo not given),3.217
20,Cc1nc(C2(NC(=O)NCc3cc(C#N)ccc3F)CCCC2)no1,-8.279
21,O=C(c1ncc[nH]1)N1CCC(n2cc(-c3ccccn3)nn2)CC1,-4.702
22,O=S(=O)(CC1CC1)c1ncc(CN2CCOCC2)n1CC1CCCO1 (stereo not given),1.621
